BAZ2B block = inhibitors of human BAZ2B bromodomain. Potency, µM (doses to about 114 µM), for inactives: at the top dose activity change, negative = inhibition, most hits filed as inhibitors. AlphaScreen BAZ2B-H3K14Ac peptide displacement. Q9UIF8. actives 4.4% (n = 360,000); further: on the % scale 0 is the no-effect control and ±100 the full control effect; nearly all actives have a fitted effect of over 60% in size
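In this displacement format the biotinylated H3(5-23) peptide acetylated at Lys14 serves as ligand at 50 nM, with BAZ2B at 50 nM in PBS pH 7.4 containing 0.01% Tween-20. Donor and acceptor beads are 10 ug/mL final.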
JMJD2A Tudor inh = JMJD2A Tudor domain (human) inhibition. O75164. AlphaScreen JMJD2A-Tudor / H3K4me3 peptide binding. Potency, µM (doses to about 114 µM), for the others: at the highest dose activity change, negative = inhibition, most hits filed as inhibitors. actives 4.4% (n = 390,000). AID 504339; further: on the % scale 0 is the no-effect control and ±100 the full control effect; nearly all actives have a fitted effect of over 50% in size
GLS inh = glutaminase GLS (human) inhibition | O94925 | GLS enzymatic activity, qHTS titration | actives 0.21% (n = 410,000) | Potency, µM (highest dose often 45.5 µM), for the others: at the top dose activity change, negative = inhibition, usual class: inhibitors; further: on the % scale 0 is the no-effect control and ±100 the full control effect
Target sequence (O94925 whole entry, looked up): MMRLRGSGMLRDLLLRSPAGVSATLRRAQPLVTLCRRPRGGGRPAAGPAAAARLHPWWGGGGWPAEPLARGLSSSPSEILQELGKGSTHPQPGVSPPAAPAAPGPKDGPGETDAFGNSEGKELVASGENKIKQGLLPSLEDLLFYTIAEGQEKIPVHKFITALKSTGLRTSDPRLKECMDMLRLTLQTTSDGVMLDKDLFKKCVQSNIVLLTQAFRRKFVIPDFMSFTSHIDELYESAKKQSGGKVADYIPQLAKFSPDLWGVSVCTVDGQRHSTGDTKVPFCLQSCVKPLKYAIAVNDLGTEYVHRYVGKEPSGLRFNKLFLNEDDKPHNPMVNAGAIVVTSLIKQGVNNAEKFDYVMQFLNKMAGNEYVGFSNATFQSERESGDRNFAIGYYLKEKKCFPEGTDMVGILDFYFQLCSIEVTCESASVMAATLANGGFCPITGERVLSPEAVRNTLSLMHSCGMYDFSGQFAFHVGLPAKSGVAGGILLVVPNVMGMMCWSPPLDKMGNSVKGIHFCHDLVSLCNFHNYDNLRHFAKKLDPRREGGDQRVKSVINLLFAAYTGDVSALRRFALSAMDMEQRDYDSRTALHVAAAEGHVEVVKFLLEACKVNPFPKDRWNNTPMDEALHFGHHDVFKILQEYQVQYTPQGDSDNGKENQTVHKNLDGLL
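Assay buffer: 45 mM KH2PO4 pH 8.2, 0.02% Tween-20. hKGA acts on L-glutamine (1 mM solution added); product glutamate is reported by an oxidase/peroxidase Amplex Red coupling, with fluorescence taken at baseline and 30 min.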
G9a block = inhibitors of human histone lysine methyltransferase G9a | G9a H3K9 monomethylation, AlphaScreen, 2 h | Potency, µM (highest dose often 102 µM), for inactives: at the top dose activity, negative = inhibition, hits mostly inhibitors | actives 8.8% (n = 350,000) | AID 504332; further: on the % scale 0 is the no-effect control and ±100 the full control effect; nearly all actives have a fitted effect of over 75% in size
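Enzyme 20 nM + cpd, 15 min RT; add b-H3K9 pep 500 nM / SAM 20 uM; 2 h RT; anti-H3K9me1 Ab 0.5 ug/mL + SA donor / anti-rabbit acceptor beads 20 ug/mL each, 10 min; AlphaScreen read.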
HP1b chromo inh = inhibitors of HP1-beta chromodomain binding to methylated histone tails; P83916; AlphaScreen HP1-beta / biotin-H3K9me3 peptide binding; Potency, µM (series often up to 114 µM), without a hit: at the highest dose activity change, negative = inhibition, most hits filed as inhibitors; actives 0.56% (n = 390,000); AID 540317; further: nearly all actives have a fitted effect of over 70% in size
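HP1-beta protein (50 nM final) preincubated 30 min at room temperature with biotinylated H3(1-18)K9me3 peptide (50 nM) in PBS pH 7.4, 0.01% Tween-20, then compound added for 30 min. AlphaScreen streptavidin donor/nickel chelate acceptor beads (10 ug/mL final), 30 min dark, luminescence read.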
Active calls of the source: *; ? = inconclusive; · = not tested or not shown; [ ] = dose if it differs, or a comment. A selection: hits, their analogues and other compounds. The true share with any hit is near 10%. The call rests on the fitted dose curve; in most records, active means well fitted curve in the direction sought with a large enough effect; inconclusive means small, poorly fitted or top-dose-only effect, or another doubt; inactive means no such curve, though single readings can be large; an effect the other way counts as inactive or inconclusive. Potency means the concentration at half of the fitted maximal effect.

SMILES	BAZ2B block	JMJD2A Tudor inh	GLS inh	G9a block	HP1b chromo inh
Cc1nc2nc(SCC(=O)O)nn2c(C)c1Cc1c(F)cccc1Cl	2.0%	-11.7%	?	11.2µM*	46.4%
COc1ccc(-n2c(=S)[nH]c3cc(C(=O)NCCCN4CCOCC4)ccc3c2=O)c(OC)c1	-13.7%	?	-11.5%	?	47.0%
Cn1nnnc1SCC1=C(C(=O)O)N2C(=O)C(NC(=O)Cn3nc(C(F)F)cc3C3CC3)C2SC1 (stereo not given)	70.8µM*	-17.7%	-0.8%	?	25.2%
CCC(C)n1c(-c2cccc(S(=O)(=O)N3CCOCC3)c2)n[nH]c1=S (stereo not given)	7.0%	5.62µM*	1.0%	3.16µM*	46.9%
COc1cccc(CNCC(O)COc2ccc(C(=O)c3ccccc3)cc2)c1 (stereo not given)	50.1µM*	56.2µM*	8.8%	10µM*	?
CCCn1c(SCC(=O)N2CCN(C(C)=O)CC2)nc2sc3c(c2c1=O)CCC3	-15.1%	-32.1%	2.6%	70.8µM*	27.5%
Cc1ccc(C2N(c3nccs3)C(=O)C3CCCN32)cc1 (stereo not given)	?	20µM*	0.1%	12.6µM*	13.6%
Cc1ccc(S(=O)(=O)c2c(CO)c(-c3ccccc3)nn2C)cc1	-10.6%	-5.5%	6.5%	-5.3%	18.2%
Cc1cc(NC(=O)CSc2nnc(-c3cccnc3)n2N)no1	?	-13.0%	-4.2%	?	25.5%
O=C(CC1CCCC1)NCCS(=O)(=O)N1CCN(c2ccc(F)cc2)CC1	-4.6%	-6.2%	19.0%	9.1%[59 µM]	11.8%
CN(C)c1ccc(CNC(=O)c2cccn2-c2nnc(N3CCCCC3)s2)cc1	39.8µM*	?	1.3%	-43.3%[59 µM]	-3.2%
COc1ccc(Cc2nnc(N/N=C/c3ccc(O)cc3)[nH]c2=O)cc1OC	7.08µM*	25.1µM*	-4.6%	88.6%[59 µM]	18.9%
CC(C)CNC(=O)c1ccccc1NC(=O)CN(c1ccccc1)S(=O)(=O)N(C)C	-0.3%	-10.0%	0.0%	13.5%	16.7%[57 µM]
CCN(CC)CCn1c(NCc2cc(OC)ccc2OC)nc2ccccc21	-32.5%	50.1µM*	79.2%	?	4.6%
CC1CCCC/C1=N\NS(=O)(=O)c1ccc(Br)cc1 (stereo not given)	-5.0%	-1.6%	17.8%	3.55µM*	47.1%
O=C(NCC1CCCO1)c1ccc2c(=O)n(CC3CCCO3)c(=S)[nH]c2c1 (stereo not given)	?	7.94µM*	5.9%	?	28.7%
Nc1ccc(O)cc1C(=O)OCC(=O)C12CC3CC(CC(C3)C1)C2	50.1µM*	?	15.0%	31.6µM*	-19.5%
O=C(COC(=O)c1ccc(F)cc1)Nc1ccccc1N1CCOCC1	3.5%	-15.1%[11.4 µM]	-2.5%	7.9%[59 µM]	-9.0%
CC1=CC(C)=Nc2ccc(C)cc2N1	-34.4%	-5.8%	1.3%	44.7µM*	49.6%
COc1ccc(CN2CCNC(=O)C2CC(=O)NC2CCOCC2)cc1C (stereo not given)	-22.2%	-16.4%	-0.7%	39.8µM*	45.3%
C/C(=N\Nc1ccc(Cl)c(C(=O)O)c1)c1cccc([N+](=O)[O-])c1	-33.1%	-21.7%	-4.5%	15.8µM*	51.2%
COc1cc(OC)nc(-n2ncc(OC)c(Br)c2=O)n1	1.9%	-14.3%	-1.6%	-6.8%	-2.4%
Cc1ccc(C)n1-c1cccc(N)c1	-22.3%	·	·	?	·
Cc1cc(NC(=O)Nc2ccc(Cl)cc2)n(C)n1	0.1%	-4.7%	15.6%	11.9%	5.7%
COC(=O)C1=C(C)NC(C)=C(C(=O)O[C@@H]2CCCN(Cc3ccccc3)C2)[C@@H]1c1cccc([N+](=O)[O-])c1	·	44.7µM*	9.3%	·	?
SMILES	BAZ2B block	JMJD2A Tudor inh	GLS inh	G9a block	HP1b chromo inh
Cn1ccc(C(=O)Oc2ccc(C(=O)Nc3ccc(F)cc3F)cc2)n1	16.7%	-0.8%	-9.2%	8.3%	38.8%
CSC(=N)N	·	·	·	18.8%[12.7 µM]	·
CN(C)c1ccc(C(CNC(=O)c2ccc(-c3ccccc3)cc2)N2CCOCC2)cc1 (stereo not given)	35.5µM*	·	·	14.1µM*	·
COc1ccccc1CNc1nc(-c2ccco2)nn1S(=O)(=O)c1ccc(C)cc1	-21.1%	-4.0%	-14.2%	?	35.7%
O=C(N/N=C/C(Cl)=C/c1ccccc1)c1ccccc1F	-16.4%	-27.1%	6.8%	31.6µM*	-18.2%
O=C(CCCn1c(=S)[nH]c2ccsc2c1=O)NCc1ccco1	?	56.2µM*	-12.7%	?	4.4%
CSc1ccc(OC2CCCCC2NS(=O)(=O)c2ccc(Cl)cc2)cc1 (stereo not given)	-19.9%	-16.7%	-13.2%	-8.6%[59 µM]	39.1%
C=CCN1C(=O)CSc2ccc(C(=O)NCc3ccco3)cc21	-4.9%	-21.8%	-2.8%	39.8µM*	17.5%
Cc1ccc(C2C3=C(CCCC3=O)Nc3[nH]c(=S)[nH]c(=O)c32)cc1 (stereo not given)	79.4µM*	10µM*	?	-50.2%[2.33 µM]	-32.5%
COC(=O)c1ccc(COc2ccccc2/C=C(\C#N)C(=O)NC(C)C)cc1	-5.7%	-5.9%	10.1%	-33.3%	8.4%
CC(=O)N1N=C(c2ccco2)CC1c1cc2cc(C)ccc2nc1Cl (stereo not given)	0.2%	7.9%	5.62µM*	·	26.7%
COc1ccccc1-c1nc(-c2ccccn2)no1	-0.8%	-4.1%	1.3%	-33.5%	61.9%
O=C(Nc1ccccc1)c1nc[nH]c1C(=O)NCCCCNC(=O)c1[nH]cnc1C(=O)Nc1ccccc1	·	-30.2%	-3.5%	·	21.8%
CCc1nc2nc(C)c(NS(=O)(=O)c3ccc(CC(C)C)cc3)c(=O)n2[nH]1	7.6%	-1.4%	35.3%	-8.8%	68.5%
CC(C)(C)c1ccc(CNc2cc(N3CCOCC3)ccc2[N+](=O)[O-])cc1	?	?	3.3%	25.1µM*	?
CC(C)N(Cc1cnn(C)c1)C(=O)c1ccc(OC2CCN(Cc3ccccn3)CC2)cc1	89.1µM*	-35.9%	3.0%	44.7µM*	27.7%
CSc1ccc(S(=O)(=O)N2CC(=O)Nc3ccccc32)cc1	-17.5%	-11.1%	-3.1%	-15.1%	27.6%
COc1ccc(-c2cc(-c3ccccc3)c(C#N)c(SCC(=O)O)n2)cc1	·	2.0%	0.0%	·	59.7%
CCC(C)n1c(-c2cccc(S(=O)(=O)N(CC)CC)c2)n[nH]c1=S (stereo not given)	2.1%	10µM*	46.3%	8.91µM*	15.2%
COc1cc2c(cc1OC)C(C)N(C(=O)c1cc3c(C)cc(C)cc3[nH]1)CC2 (stereo not given)	?	?	0.1%	16.0%[12.7 µM]	-14.2%
CCN(CCCNC(=O)CNC(=O)Cn1cnc2ccccc2c1=O)c1ccccc1	-7.4%	-16.6%	31.1%	2.24µM*	12.3%
COc1ccc(C(=O)NC(=S)N2CCOCC2)cc1Br	-18.9%	-6.2%	20.6%	20µM*	25.6%
Cc1cc2ccccn2c1C(=O)c1ccc([N+](=O)[O-])o1	10µM*	?	3.2%	?	-11.3%
CC(C(=O)NCC(=O)Nc1ccc(F)c(F)c1F)N1CCN(Cc2ccc(C#N)cc2)CC1 (stereo not given)	0.5%	-0.8%	0.5%	-8.4%[12.7 µM]	25.9%
COc1cc(/C=C2/NC(=O)N(c3cccc(Cl)c3)C2=O)ccc1O	-22.3%	-13.9%	29.8%	-2.2%	41.0%
CCc1cc(/C(Cc2ccccn2)=N\Nc2ccccc2)c(O)cc1O	50.1µM*	?	0.0%	2.51µM*	?
O=C(COc1ccc(S(=O)(=O)NCc2ccccc2)cc1Cl)NCc1ccccn1	-37.5%	-12.7%	1.6%	44.7µM*	-3.7%

High-throughput results deposited in PubChem by National Center for Advancing Translational Sciences (NCATS).
